We go through 33 compounds from PubChem BioAssay (NCI).

The panel holds about 83,000 compounds, 20% with a hit somewhere; the sample as a whole holds those more often.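 Note: values are percent growth. 100 is the growth of untreated cells, values between 100 and 0 indicate rising inhibition; between -100 and 0 indicates cell death.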 Values without a mark were called inactive. Activity calls are given as the source filed them. The calls were made as follows: active = growth percent below 10; inactive = the rest.

The first test has as its system SK-OV-3 ovarian. The test is described as follows: NCI-60 one-dose screen, 48 h (100 = growth as untreated, 0 = no growth, -100 = all killed). Conditions: 10 µM unless noted.
Consider `CN1CCN(/C(=N\c2sc(-c3ccccc3)nc2-c2ccccc2)c2ccccc2)CC1`, for which the growth is 105%.
Take `N=C1N=C(SCc2nc3ccccc3[nH]2)NC(=O)/C1=C/c1ccc(Cl)cc1`: the growth was 111%.
With `C/C(=N\N=C1/C(=O)Nc2ccc(Cl)cc21)c1ccc2c(c1)Nc1ccccc1S2`, the growth is 50.4%.
As for `Cc1cccc(NC(=O)CN2CCN(c3ncnc4c3cnn4-c3ccccc3)CC2)c1`, the growth was 99.7%.
With `CN(C)CCOc1ccc(C(=O)C2[C@H](c3ccc(Cl)cc3)[C@@H](c3ccccc3)NC23C(=O)Nc2ccccc23)cc1` (stereo partly drawn), the growth was 121%.
On to `COc1ccc2[nH]cc(-c3nnc(N)nc3-c3cn(C)c4ncc(Br)cc34)c2c1`, for which the growth is 95.2%.

The subject of a further test is IGROV1 ovarian. The test is described as above. As to conditions: 10 µM unless noted.
Turning to `COc1c(F)ccc(C(=O)Nc2ccc3nc(NC(=O)C4CCCN(S(=O)(=O)C5CC5)C4)sc3c2)c1F` (stereo not drawn), the growth was 69.3%.
Take `CCOC(=O)C1=C(N)N(c2ccccc2)C2=C(C(=O)CC(C)(C)C2)C1c1ccc(N2CCOCC2)cc1` (stereo not drawn): the growth was 108%.
For `OCC1(CCCc2ccccc2)CCCN(c2nccc3ccccc23)C1` (stereo not drawn), the growth is 62.2%.
As for `COc1ccc(/C=N/NC(=O)Cn2nc(Cc3ccc(OC)cc3)c3onc(C)c3c2=O)cc1`, the growth was 77.6%.
The same measure, in the same setting: with `O=[N+]([O-])c1ccc(/C=C/c2nc3ccccc3n3c(=S)[nH]nc23)cc1` the figure was 78.3%; with `COC(=O)/C=C/c1cccc2c1C(=O)NC(C)(c1cc3ccccc3oc1=O)N2` (stereo not drawn), 32%.
On the same count and under the same terms, with `CCN(CC)c1ccc(/C=N/Nc2nc(-c3ccc(Br)cc3)cs2)c(O)c1` the figure was 78.8%; with `O=C(c1ccccc1)C(c1c[nH]c2ccccc12)c1c[nH]c2ccccc12`, 56%; with `CC1(C)CC[C@]2(C(=O)Nc3ccc(Br)cc3)CC[C@]3(C)C(=CCC4[C@@]5(C)C[C@@H](O)[C@H](O)[C@@](C)(CO)C5CC[C@]43C)C2C1` (stereo partly drawn), 38.2%.
As for `CC(/C=C1\SC(=S)N(CCCC(=O)NC(CC(C)C)C(=O)O)C1=O)=C\c1ccccc1` (stereo not drawn), the growth was 109%.
Still for that read-out and setting: under `Cn1cc(-c2cc(N)n3nc(-c4cn(C)c5ccccc45)cc3n2)c2cc(Br)ccc21` stands -3.64% (active); under `Cc1ccc(NCC(=O)Cn2cc(COc3ccc(C=Nc4cnc5ccccc5c4)cc3)nn2)cc1`, 112%; under `Cc1ccc([C@H]2C(C(=O)c3ccc(Cl)cc3)C3(N[C@@H]2c2ccccc2)C(=O)Nc2ccc(Cl)cc23)cc1` (stereo partly drawn), 50.9%.
Still for that read-out and setting: with `Cc1cc2nc3c4ccccc4n(CCNCCN(C)C)c3nc2cc1C` the figure was 20%.
Same read-out and setting: with `Cc1ccccc1[C@H]1C(C(=O)c2ccc(Cl)cc2)C2(N[C@@H]1c1ccccc1)C(=O)Nc1ccc(Br)cc12` (stereo partly drawn) the figure was 13.4%; with `CC(C)c1sc(NC(=O)c2cc(NC(=O)c3cc(NC(=O)c4cscn4)cn3C)cn2C)nc1C(=O)NCCCN(C)C`, 13.3%; with `CC(=O)OC[C@@]1(C)C2CC[C@]3(C)C(CC=C4C5CC(C)(C)CC[C@]5(C(=O)Nc5ccc(C)cc5)CC[C@]43C)[C@@]2(C)C[C@@H](OC(C)=O)[C@@H]1OC(C)=O` (stereo partly drawn), 60.9%.
Regarding `O=C1CC(Sc2n[nH]c(-c3ccncc3)n2)C(=O)N1c1ccc(Br)cc1` (stereo not drawn), the growth was 112%.
Consider `COc1cc2c3c(n(CCCN4CCC[C@@H]4CO)c(=O)c2cc1OC)-c1cc2c(cc1C3=O)OCO2`, for which the growth was -88.9% (active).
Consider `C=C1CCC2C3(C)COC(c4ccc(F)cc4)OC3CCC2(C)C1C/C=C1/C(=O)OCC1O` (stereo not drawn), for which the growth is -26.3% (active).
Same read-out and setting: with `Cc1sc(C(NC(=O)OCCn2c([N+](=O)[O-])cnc2C)C(F)(F)Cl)nc1-c1ccc(OC(F)(F)F)cc1` (stereo not drawn) the figure was -80.6% (active); with `CC1[C@H]2[C@H](C[C@H]3[C@@H]4CC=C5c6sc(Nc7ccccc7F)nc6CC[C@]5(C)[C@H]4CC[C@@]32C)O[C@]12CC[C@@H](C)CO2` (stereo partly drawn), -37.6% (active); with `O=C(c1ccccc1)c1ccc2nc(-c3cccc(Cl)c3)[nH]c2c1`, 113%.
Consider `OCNc1ccc(-n2cnc3cc(-c4ccc(O)cc4)ccc32)cc1C(F)(F)F`, for which the growth is 44%.
For `CCOC(=O)C(N=Nc1ccc(S(=O)(=O)N=C(N)N)cc1)C(C)=O` (stereo not drawn), the growth was 110%.
Take `CCOC(=O)/C=C/c1cccc2c1C(=O)NC(C)(c1cc3cc(Cl)ccc3oc1=O)N2` (stereo not drawn): the growth is 13%.
For `C#CCOc1cc(N(CC)CC)ccc1C(C(=O)NC(C)(C)C)N(C(=O)C1CCc2cc(F)ccc2O1)c1ccc(Br)cc1` (stereo not drawn), the growth was 80.2%.
